These results are taken from PubChem BioAssay (NCI).

About 83,000 compounds went through this panel and 20% of them were active in at least one assay; those are over-represented in the sample as a whole.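 Results are percent growth after 48 hours of single-concentration exposure. 100 means growth as in untreated cells, lower positive values show inhibition; negative values down to -100 show cell death.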 Unmarked numbers belong to inactive results. Active and inactive are the calls of the source. How the source made its calls: active means growth percent below 10; inactive means the rest.

This assay deals with HL-60(TB) leukemia. Kind of assay: NCI-60 one-dose screen, 48 h (100 = growth as untreated, 0 = no growth, -100 = all killed). The following applies: 10 µM unless noted.
For `COc1ccc(NC(=O)Nc2ccc(OCCCCCC(=O)NO)cc2)cc1`, the growth is 97.6%. As for `CCC/C=C(\C)C(C)(C#N)C(=O)OCC` (stereo not given), the growth is 103%. Then `CON=C1C[C@]2(C[C@@H]3C[C@@H](C/C=C(\C)C[C@@H](C)/C=C/C=C4\CO[C@@H]5[C@H](O)C(C)=C[C@@H](C(=O)O3)[C@]45O)O2)O[C@H](/C(C)=C/C(C)C)[C@H]1C`, with -43.6% (active); and `O=C(N/N=C/c1ccc(Oc2ccccc2)cc1)c1cnn2c1NC(c1ccccc1)C2` (stereo not given), with 78.6%.

`COc1cccc(Oc2ccccc2NC(=O)CNC(=O)c2cccc3ccccc23)c1`: the growth was -25.2% [5 µM] (active).

Consider `c1cc(C2=N[C@@H]3c4ccccc4C[C@@H]3O2)nc(C2=N[C@@H]3c4ccccc4C[C@@H]3O2)c1`, for which the growth is 105%. In the case of `COc1cc(C(=O)Nc2cc(O)c(CC=C(C)C)c(O)c2)cc2c1O[C@]1(C)CC[C@@H](O)C(C)(C)[C@H]1C2` it was 5.12% (active); in that of `COc1ccc2nc3ccccc3c(NCc3ccc(F)cc3)c2c1`, -34.6% (active). On to `Nc1nc(N)c2c(ccc3nccc32)[nH]1`, for which the growth was 16.5%. In the case of `COc1ccc2c(c1)C/C(=C\c1cc(-c3ccc4c(c3)OCO4)n[nH]1)C2=O` it was 88.3%; in that of `CS(=O)(=O)c1nccc(-c2c(-c3ccc(OCCc4ccccc4)cc3)nc3sccn23)n1`, 89.5%; in that of `O=C1CC(SC(=S)C2CCCC2=O)C(=O)N1` (stereo not given), 97%. On to `Cc1ccc(/C=C2\COc3ccc(O)c(O)c3C2=O)cc1`, for which the growth is -15% (active). Consider `Cn1ncc2cc3c(Nc4ccc(Cl)cc4)cccc3nc21`, for which the growth was 95.1%. `N#CCCc1c[nH]c2ccccc12`: the growth was 99.3%. With `N#Cc1ccc(/C=C/c2cn(-c3ccccc3)nc2-c2cccc([N+](=O)[O-])c2)cc1`, the growth is 82.4%. `Cc1nc(N)nc(N[C@@H](C)c2nc3cccc(NCc4ccc(C(=O)NO)cc4)c3c(=O)n2-c2ccccc2)n1`: the growth is 43.1%. Take `Fc1ccc(-c2cc(C(Cl)Cl)no2)cc1`: the growth was 136%. Turning to `CCCCCc1ccc(C)cc1OC(=O)CCl`, the growth is 114%. As for `CC(=O)c1c(OCC#N)ccc2c(C)cc(=O)oc12`, the growth was 81.6%. `CC1=C2CC/C(C)=C/CC[C@]3(C)O[C@H]3CC/C(C)=C/[C@H]2OC1`: the growth is 86.5%. With `CC(=O)Oc1ccc(/C=N/NC(N)=S)nc1`, the growth was 64.3%.

Regarding `CN(CCCCCCCCNc1ccnc2ccccc12)Cc1ccc(-c2ccc(-c3ccc(C#N)cc3)s2)cc1`, the growth is -58.4% (active). Take `CC1CCC(n2cnc3c(Cl)ncnc32)O1` (stereo not given): the growth is 112%.

On to `Cc1cc(Nc2c3ccccc3nc3ccccc23)ccc1NS(C)(=O)=O`, for which the growth was 32.2%. In the case of `O=C(/C=C(/C=C/c1csc2ccccc12)OB(F)F)/C=C/c1csc2ccccc12`, the growth is 2.68% (active).

Consider `CCCCC(C#N)C(N)=O` (stereo not given), for which the growth was 93.8%. Then `COCCCC/C(=N\OCCN)c1ccc(C(F)(F)F)cc1`, with 122%; and `c1ccc(CC(NCCNC(Cc2ccccc2)c2ccccc2)c2ccccc2)cc1` (stereo not given), with -0.655% (active). `C/C(Cc1ccc(Cl)cc1)=C(\c1ccc(O)cc1)c1ccc(Cl)cc1`: the growth is 95.7%. As to `COc1ccc(Br)c(/C=C2\SC(=Nc3ccc(O)cc3)NC2=O)c1`, the growth is 76.6%.

For the molecule `COCCn1cc(-c2nc(-c3cn(CCOC)c4ncccc34)cs2)c2ccccc21`, the growth is 114%. Then `O=C1NC(=O)/C(=C/C=C/c2ccccc2)S1`, with -29.3% (active); and `O=C(CN1C(=O)S/C(=C\C(Cl)=C\c2ccccc2)C1=O)NC1C=CS(=O)(=O)C1` (stereo not given), with -5.2% (active). For `c1ccc(-c2cccc(-c3ccccn3)n2)nc1`, the growth is -16.9% (active). As for `COc1ccc2nccc(Cl)c2c1`, the growth was 103%. With `NC(=O)c1ccc(C2C3=C(CCCC3=O)OC3=C2C(=O)c2ccccc2C3=O)cc1` (stereo not given), the growth is -30.4% (active). In the case of `CCN(C)c1ccccc1`, the growth was 100%.

Consider `C[C@]12CCc3nc(Nc4ccc(O)cc4)sc3C1=CC[C@@H]1[C@@H]2CC[C@]2(C)/C(=N/NC(N)=S)CC[C@@H]12`, for which the growth is -4.61% (active). As for `CCN(CC)c1ccc(C2=NN(C(C)=O)C(c3cc(OC)c(OC)c(OC)c3)C2)cc1` (stereo not given), the growth was -42% (active).
